Nrf2 ARE act: qHTS of Nrf2 Activators | 0.31% of 410,000 active | AREc32 ARE-luciferase reporter (MCF7-derived line), luminescence, 24 h | AID 624171, 2012 | Potency, µM (doses to about 46.1 µM), for the others: at the highest dose activation, usual class: activators; further: potency means the concentration at half of the fitted maximal effect; % of control where 0% means no effect; nearly all actives have a fitted effect of over 65% in size
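Steps: seed AREc32_Fluc cells (1000/well, 5% FBS OPTI-MEM); incubate overnight at 37 deg C; add 23 nL compound; incubate 24 hr; add Steady-Glo; hold 30 min RT; read luminescence.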
LDHA block: qHTS assay for inhibitors of human lactate dehydrogenase | L-lactate dehydrogenase A chain (Homo sapiens), P00338 | purified LDHA, NADH/diaphorase-resazurin fluorescence; stronger effect = lower value | activity change, % (values are at about 110 or 230 µM) | 0.15% of 480,000 active | AID 1347041, 2019; in the data active means activity change below about -30%; inconclusive means mostly about -25% to -30%;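 further: plate controls were DMSO wells for no effect and wells without enzyme for full effect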
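Resorufin fluorescence (ex540/em590), read at 0 and 20 min after diaphorase/resazurin addition, reports the NADH left after a 5 min room-temperature reaction of 2 nM human LDH5 with 0.06 mM NADH and 0.2 mM pyruvate.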
mIDH1 inhibitor: qHTS for Inhibitors of mutant isocitrate dehydrogenase 1 (IDH1): qHTS; Isocitrate dehydrogenase [NADP] cytoplasmic (Homo sapiens), O75874; IDH1-R132H enzyme, NADPH consumption, diaphorase/resazurin fluorescence; Potency, µM (titrated, usually from 76.6 µM), for inactives: at the top dose activity change, negative = inhibition, usual class: inhibitors; 0.093% of 390,000 active; AID 602179, 2012; further: potency means the concentration at half of the fitted maximal effect; on the % scale 0 is the no-effect control and ±100 the full control effect; nearly all actives have a fitted effect of over 65% in size
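IDH1-R132H (0.5 ug/mL dispensed) in pH 7.5 Tris buffer was preincubated 30 min with compound, then given a substrate mix of 0.016 mM NADPH and 2 mM alpha-KG for 80 min at room temperature; remaining NADPH was read by diaphorase/resazurin fluorescence.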
A549 viability: Nrf2 qHTS screen for inhibitors: counterscreen for cytotoxicity. AID 504648, 2011. 0.16% of 390,000 active. Potency, µM (series often up to 46 µM), for the others: at the highest dose activity change, negative = cytotoxicity, hits mostly inhibitors. A549 ARE-Fluc cells, CellTiter-Fluor viability, 18-24 h; further: potency means the concentration at half of the fitted maximal effect; on the % scale 0 is the no-effect control and ±100 the full control effect
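Cytotoxicity counterscreen: CellTiter-Fluor fluorescence was measured in A549 ARE_Fluc cells after 18-24 h of compound exposure in a concentration series. The subsequent BugLite luminescent read reports ARE-luciferase activity.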
ALOX12 inh: Primary qHTS assay for inhibitors of human arachidonate 12S-lipoxygenase (ALOX12): Round 2; Polyunsaturated fatty acid lipoxygenase ALOX12 (Homo sapiens), P18054; purified 12hLO, xylenol orange hydroperoxide absorbance; Potency, µM (titrated, usually from 108 µM), without a hit: top-dose activity change, negative = inhibition, actives largely listed as inhibitors; 1.1% of 580,000 active; AID 1671190, 2021; further: potency means the concentration at half of the fitted maximal effect; on the % scale 0 is the no-effect control and ±100 the full control effect
Target sequence (P18054 whole entry, looked up): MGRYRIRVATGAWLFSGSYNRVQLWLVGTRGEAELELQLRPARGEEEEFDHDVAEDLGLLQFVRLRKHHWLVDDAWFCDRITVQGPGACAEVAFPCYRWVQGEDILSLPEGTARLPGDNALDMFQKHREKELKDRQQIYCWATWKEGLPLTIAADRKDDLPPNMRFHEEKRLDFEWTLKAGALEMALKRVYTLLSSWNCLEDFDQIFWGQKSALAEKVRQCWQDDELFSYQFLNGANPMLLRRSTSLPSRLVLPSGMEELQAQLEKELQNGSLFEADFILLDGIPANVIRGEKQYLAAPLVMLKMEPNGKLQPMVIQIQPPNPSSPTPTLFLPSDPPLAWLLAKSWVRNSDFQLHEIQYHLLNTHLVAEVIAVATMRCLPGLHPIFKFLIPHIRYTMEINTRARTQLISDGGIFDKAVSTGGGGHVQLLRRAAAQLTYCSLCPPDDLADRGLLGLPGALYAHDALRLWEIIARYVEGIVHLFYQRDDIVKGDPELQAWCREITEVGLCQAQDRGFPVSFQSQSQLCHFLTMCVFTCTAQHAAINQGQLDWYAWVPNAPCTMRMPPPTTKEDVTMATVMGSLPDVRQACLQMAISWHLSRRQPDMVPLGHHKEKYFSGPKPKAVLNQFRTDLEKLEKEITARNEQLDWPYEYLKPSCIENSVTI
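Purified human 12hLO at 150 nM in 25 mM Hepes, 0.01% Triton X-100, pH 7.0, preincubated 15 min at room temperature with compound. Reaction started with 40 uM arachidonic acid, 30 min at room temperature. Hydroperoxide measured by Fe-xylenol orange, 573/405 nm absorbance ratio.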
Nrf2 inh: Nrf2 qHTS screen for inhibitors. Potency, µM (highest dose often 46 µM), for the others: top-dose activity change, negative = inhibition, actives largely listed as inhibitors. 2.1% of 360,000 active. A549 ARE-Fluc reporter, luciferase luminescence, 18-24 h. AID 504444, 2011; further: potency means the concentration at half of the fitted maximal effect; on the % scale 0 is the no-effect control and ±100 the full control effect; nearly all actives have a fitted effect of over 60% in size
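A549 ARE_Fluc cells, 5000/well, 5% FBS OPTI-MEM; compounds in dose-response, 18-24 h at 37 °C/5% CO2; CellTiter-Fluor viability read (Ex 405/Em 525), then BugLite luciferase luminescence = Nrf2 activity.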
Starred values were filed as active, the others as inactive; u = inconclusive; x = no result given; ! = a repeat was not active; [ ] = dose if it differs, or a comment. In the library only some 2.7% were active in any assay of this set; here they are far more common. Unless noted, the call rests on the fitted dose curve; in most records, active means well fitted curve in the direction sought with a large enough effect; inconclusive means small, poorly fitted or top-dose-only effect, or another doubt; inactive means no such curve, though single readings can be large; an effect the other way counts as inactive or inconclusive.

SMILES | Nrf2 ARE act | LDHA block | mIDH1 inhibitor | A549 viability | ALOX12 inh | Nrf2 inh
Cc1ccc(Cl)cc1NC(=O)c1ccc(-c2nc(CSc3ccccc3)c(C)o2)cc1 | 0% | 0 | -1% | -4% | -20% | 13µM*
O=C(NC(=S)Nc1cccc(Cl)c1N1CCCCC1)c1ccc2c(c1)OCCO2 | 4% | -5 | 1% | -13% | 16µM* | 14%
COc1ccc(Cl)c2sc(N(CCN(C)C)C(=O)CCS(=O)(=O)c3ccc(C)cc3)nc12 | 3% | -8 | -4% | 1% | 16µM* | -6%
Cc1ccc(/C=C/C(=O)Nc2cccc(S(=O)(=O)N3CCOCC3)c2)o1 | 27% | 5 | 6% | 3% | -26% | 19%
CN(NC(=O)c1ccc(Cl)cc1)c1nc(-c2ccccc2)nnc1C(F)(F)F | 0% | -8 | -5% | -10% | 0% | 23µM*
Cc1ccc(NC(=O)Cn2c(-c3nonc3N)nc3ccccc32)cc1C | 1% | -2 | -1% | 8% | 0% | u
O=C(Nc1scc(-c2ccc(Br)cc2)c1C(=O)O)c1ccccc1F | -1% | -5 | 32% | -11% | 18% | 10µM*
Cc1ccc2c(CSc3nnc(NCC(C)C)s3)cc(=O)oc2c1 | x | 0 | x | x | 18µM* | x
Cc1ccc(NC(=O)CSc2nnc(C3CC3)n2C)cc1S(=O)(=O)N1CCCCC1 | 0% | 2 | 4% | -12% | u | 15µM*
COc1ccc2nc(C)cc(N/N=C/c3cccc(OC)c3O)c2c1 | 7% | 1 | -11% | -3% | u | -5%
CC(=O)Nc1cccc(S(=O)(=O)N2CCCCCC2)c1 | 0% | -4 | 2% | -2% | -36% | 10%
CCC(=O)Nc1ccc(NC(=O)CSc2nc3cc4c(cc3cc2C)CCC4)cc1 | -1% | -9 | -1% | u | u | 23µM*
COc1ccc(OC)c(NC(=O)CC2SCCNC2=O)c1 (centres undefined) | x | -6 | x | x | 1% | x
O=C(Nc1ccc2nc(SCC(=O)N3CCCc4ccccc43)sc2c1)c1ccccc1 | 1% | -10 | 0% | -15% | -13% | 12µM*
COc1ccc(CCN(C)C(=O)c2cccc(S(=O)(=O)NCc3ccccc3)c2)cc1OC | 2% | -2 | 7% | -6% | 114% | u
O=C(O)C(C(=O)/C=C/c1ccc(Cl)cc1)=C1SCCS1 | x | -2 | x | x | u | x
Fc1ccc(NC(=S)Nc2cc(-c3ccccc3)[nH]n2)cc1Cl | 18% | 4 | -1% | u | 28µM* | u
Cn1c(=O)c2c(-c3ccccc3Cl)[nH]cc2n(C)c1=O | x | 2 | x | x | u | x
CNc1cnn(-c2ccccc2)c(=O)c1Cl | 2% | -1 | 0% | -1% | 3% | 24%
CCOC(=O)c1oc2cc(OC(=O)c3ccco3)ccc2c(=O)c1-c1ccc(Br)cc1 | x | 9 | x | x | 42% | x
CC(C)CCCCCCNC(=S)Nc1ccc(S(=O)(=O)N2CCOCC2)cc1 | 6% | 0 | 1% | u | 50µM* | u
Brc1ccc(-c2csc3[n+]2CCCCC3)cc1 | 2% | -10 | 0% | -9% | 20% | 16µM*
Cc1ccc(Cn2c(SCc3ccc(C(=O)N4CCCCCC4)cc3)nc3ccncc32)cc1 | 0% | 0 | 11% | -14% | -1% | 15µM*
Nc1cccc(C#Cc2ccccc2)c1 | x | 3 | x | x | u | x
CC(O)CNc1nc2c(c(=O)n(C)c(=O)n2C)n1Cc1cccc(Br)c1 (centres undefined) | 1% | -3 | 4% | -13% | 0% | 16µM*
SMILES | Nrf2 ARE act | LDHA block | mIDH1 inhibitor | A549 viability | ALOX12 inh | Nrf2 inh
CC(C)Cn1c(COc2ccc(C(C)(C)C)cc2)n[nH]c1=S | x | 8 | x | x | u | x
C=CCNC(=O)NCC(=O)Nc1ccc(F)c(F)c1F | x | 4 | x | x | 38% | x
COc1cccc(NC(=O)c2nnn(Cc3nc(-c4ccc(OC)c(OC)c4)oc3C)c2N)c1 | x | 0 | x | x | 7% | x
Cc1cccc(N2CCN(C(=O)C3CCC(CNS(=O)(=O)c4ccc(Br)s4)CC3)CC2)c1C (centres undefined) | 0% | 0 | -9% | 0% | u | u
S=c1[nH]nc(-c2cc(-c3ccccc3)n[nH]2)n1/N=C/C=C/c1ccccc1 | 6% | -8 | 0% | 0% | u | -7%
C#CCNC(=O)C1=NOC2CN(C(=O)NC(C)C)CC12 (centres undefined) | x | x | x | x | 1%[12.5 µM] | x
Cc1nccn1C(c1ccccc1)c1ccccc1 | 1% | -34* | -5% | 18% | 0% | 2%
COc1ccc(S(=O)(=O)N2CCC(N3CCN(c4ccccc4OC)CC3)CC2)cc1 | 0% | -32* | 5% | -3% | u | 4%
O=C(Nc1cc(S(=O)(=O)N2CCOCC2)ccc1N1CCCCC1)c1ccc(Cl)cc1 | 0% | -1 | 4% | -2% | u | -17%
O=C(CSc1ccc2ccccc2c1)Nc1ccncc1 | 0% | 4 | -1% | -10%[1.84 µM] | 0% | 7.3µM*
N#C/C(=C/c1ccc(N2CCOCC2)o1)c1ccc(Cl)cc1 | 13µM* | 14 | 4% | u | 7.9µM* | u
Clc1ccc(N/N=C/c2cccc(Cl)c2Cl)cc1Cl | x | 7 | x | x | 1µM* | x
CCOC(=O)c1ccc(N2C(=O)c3[nH]nc(-c4ccc(C)cc4)c3C2c2cccs2)cc1 (centres undefined) | 0% | -8 | -4% | u | -16% | 23µM*
CCOc1cc(COC(=O)c2cccc(S(=O)(=O)N3CCOCC3)c2)ccc1OC(F)F | x | 10 | x | x | -20% | x
COc1ccc(OC)c(CNS(=O)(=O)c2ccc3[nH]c4c(c3c2)CCCCC4)c1 | -1% | 1 | -3% | -11% | -17% | 16µM*
CCOC(=O)C1=C(C)N=c2s/c(=C/c3cccc([N+](=O)[O-])c3O)c(=O)n2C1c1ccc(OC)cc1OC (centres undefined) | 0%[9.22 µM] | -2 | -10% | 16µM* | u | u
CC(C)CCOc1ccc(C(=O)Nc2cccc3cccnc23)cc1 | x | -6 | x | x | 26% | x
Oc1ccc(NCc2ccccc2OCc2ccccc2)cc1 | 4% | 23 | 17% | -13% | 11µM*! | 0%

Screening data: PubChem, National Center for Advancing Translational Sciences (NCATS)
